From PubChem BioAssay
These entries were drawn from the full list.
aSyn 5UTR act: Activators working through SNCA 5'UTR binding (MLPCN) | activity score, % (tested at 7.5 µM), hits read low | alpha-synuclein 5'UTR reporter, activators screen | hit rate 7.1% among 300,000 | AID 1814; in the data active means activity score below about -60%
Hits are given with their value.

What do the screens show for `S=C(N/N=C/c1ccccc1Cl)Nc1ccccc1`?
aSyn 5UTR act: -106

Results for O=C(/C(C=Nc1ccc(Br)cc1)=C(/O)c1ccco1)C(F)(F)F ?
aSyn 5UTR act: -175.1

Results for Brc1ccc(-c2csc(-c3ccncc3)n2)cc1 ?
aSyn 5UTR act: -194.6

How did CCN(CC)C(=O)c1ccc(COc2ccc(Cl)c(C)c2)o1 do in these assays?
aSyn 5UTR act: -119

How did c1ccc(OCCSc2nnnn2C2CCCCC2)cc1 do in these assays?
aSyn 5UTR act: -122

How did CC(Oc1ccc2c(c1)c1ccnc3c4ccccc4c(=O)n2c13)C(=O)NCCN1CCOCC1 (stereo unspecified) do in these assays?
aSyn 5UTR act: -76

Results for CCOc1ccccc1C(=O)N1CCN(c2cccc(Cl)c2)CC1 ?
aSyn 5UTR act: inactive

How did CNC(C)C#Cc1ccc2c(=O)c3ccccc3oc2c1 (stereo unspecified) do in these assays?
aSyn 5UTR act: -244

What do the screens show for `Cc1cs/c(=N/C(=S)Nc2ccccc2)n1C`?
aSyn 5UTR act: -115

Results for O=C(Nc1ccc(Cl)c(Cl)c1)OCc1cncs1 ?
aSyn 5UTR act: -97

How did CN(C)CCCN(C(=O)c1ccc2c(c1)OCCO2)c1nc2cc3c(cc2s1)OCO3 do in these assays?
aSyn 5UTR act: -91.6

Results for CCCCCc1ccc(-c2ccc(OC)cc2)nc1 ?
aSyn 5UTR act: -122.7

How did O=C(COc1ccccc1)Nc1ccccc1F do in these assays?
aSyn 5UTR act: -139.5

Results for CSc1ccccc1OCc1cc(C(=O)N2CCN(C3CCCC3)C(=O)C2)no1 ?
aSyn 5UTR act: -112.4

Results for CCC(c1nnnn1CCc1ccccc1)N(Cc1ccco1)Cc1cc2c(C)ccc(C)c2[nH]c1=O (stereo unspecified) ?
aSyn 5UTR act: inactive

What do the screens show for `Cc1cc(C)c2c(N)c(C(=O)Nc3ccccc3Cl)sc2n1`?
aSyn 5UTR act: -105.4

Results for O=C(C1COc2ccccc2O1)N1CCc2ccccc21 (stereo unspecified) ?
aSyn 5UTR act: -106

How did CCOC(=O)Cc1csc(NC(=O)/C=C\c2ccccc2Cl)n1 do in these assays?
aSyn 5UTR act: -194

How did CC(=O)c1ccc2c(c1)Cc1cc(C(C)=O)ccc1-2 do in these assays?
aSyn 5UTR act: -125

How did Cc1ccc(NC(=S)Nc2ccc3cn[nH]c3c2)cc1 do in these assays?
aSyn 5UTR act: -83

How did O=C1/C(=C/c2ccccc2)Oc2cc(OC(=O)N3CCOCC3)ccc21 do in these assays?
aSyn 5UTR act: -110

What do the screens show for `COc1cc2ccccc2cc1C(=O)Nc1sc2c(c1C(N)=O)CCN(C(C)C)C2`?
aSyn 5UTR act: inactive

How did COc1cc2c(cc1OC)CN(c1ccc3ccccc3n1)CC2 do in these assays?
aSyn 5UTR act: -189

Results for CCOC(=O)C1CCCN(C(=O)c2cc(COc3ccc(C)nc3)on2)C1 (stereo unspecified) ?
aSyn 5UTR act: -85.6

Results for CCOc1ccc(OCc2ccc(C(=O)O)o2)cc1 ?
aSyn 5UTR act: -87

What do the screens show for `CN1CCCN(C(=O)/C=C/c2ccc(Cl)cc2Cl)CC1`?
aSyn 5UTR act: -62

What do the screens show for `CCC1(c2ccc(Cl)cc2)NC(=S)N(c2ccc(C)c(C)c2)N1` (stereo unspecified)?
aSyn 5UTR act: -67

What do the screens show for `CN(C)c1ccc(C2Nc3cccc4cccc(c34)N2)cc1`?
aSyn 5UTR act: -94.1

How did CCCn1c(=O)c2ccccc2n2c(SCc3nc4ccccc4s3)nnc12 do in these assays?
aSyn 5UTR act: -160

How did O=C(Nc1ccccn1)Nc1ccccc1Cl do in these assays?
aSyn 5UTR act: -131

How did COc1ccc(COc2cccc(C=O)c2)cc1 do in these assays?
aSyn 5UTR act: -69

What do the screens show for `Cn1ccsc1=NC(=O)c1ccc([N+](=O)[O-])o1`?
aSyn 5UTR act: -161

How did CCOc1ccc(NC(=S)NNC(=O)c2cc(Br)ccc2Cl)cc1 do in these assays?
aSyn 5UTR act: -109

Results for CC(=O)Nc1nonc1NC(=O)c1ccc(C(C)(C)C)cc1 ?
aSyn 5UTR act: -153.0

What do the screens show for `COc1ccccc1C(=O)NNC(=O)c1ccccc1F`?
aSyn 5UTR act: -97

Results for O=C(NC(=S)N(CCc1ccccc1)CCc1ccccc1)c1ccco1 ?
aSyn 5UTR act: inactive

Results for CCCc1cc(C(=O)Nc2ccccc2SC)no1 ?
aSyn 5UTR act: -155.5

Results for CCOc1ccc(C(=O)Nc2ccc3nc(N4CCN(CC)CC4)cc(C)c3c2)cc1 ?
aSyn 5UTR act: inactive

Results for Cc1ccc2nc(-c3ccc4c(c3)NC(=O)CO4)cn2c1 ?
aSyn 5UTR act: -80

Results for O=C(COc1cc(F)ccc1[N+](=O)[O-])Nc1cccc(Br)c1 ?
aSyn 5UTR act: -71

What do the screens show for `COc1cccc2sc3ccc(C#CC4(O)CCCCC4)cc3c(=O)c12`?
aSyn 5UTR act: -191

How did CCOC(=O)CSc1nc2cc(C)cc(C)c2cc1C#N do in these assays?
aSyn 5UTR act: -194.6

Results for O=c1c(-c2ccc(F)cc2)coc2c3c(ccc12)OCCO3 ?
aSyn 5UTR act: -128.0

What do the screens show for `Cc1nc2ccc(Cl)cc2nc(C)/c1=N\O`?
aSyn 5UTR act: -219

How did Cc1cccc(-n2ncc3c(Nc4ccc(F)cc4)ncnc32)c1 do in these assays?
aSyn 5UTR act: -108

What do the screens show for `O=C(Cc1ccccc1)N/N=C/c1ccccc1OCc1ccc(Cl)cc1`?
aSyn 5UTR act: -95

How did COC(=O)c1cnc(Oc2ccc(NC(=O)NC(=O)c3ccccc3Cl)cc2)cc1C(F)(F)F do in these assays?
aSyn 5UTR act: -63

How did O=C(N/N=C/c1ccccc1F)NC1CCCCC1 do in these assays?
aSyn 5UTR act: -130

Results for O=S(=O)(Nc1ccc(-c2cn3ccsc3n2)cc1)c1ccc2c(c1)OCCO2 ?
aSyn 5UTR act: -67

Results for O=C(Nc1cccnc1Cl)c1noc2c1CCc1ccccc1-2 ?
aSyn 5UTR act: -124

How did CC1CCN(c2ccc(NC(=O)Cc3ccccc3)cc2)CC1 do in these assays?
aSyn 5UTR act: -82

Results for Cc1nc(NC(=O)c2ccc(F)cc2)nc2cc3c(cc12)OCO3 ?
aSyn 5UTR act: -119.6

Results for CC1CN(Cc2csc(-c3ccc(Cl)cc3)n2)CC(C)O1 (stereo unspecified) ?
aSyn 5UTR act: -105

How did C#CCOCCOCCOCCNc1nc(N2CCN(C(=O)CCCCCCCCCCNC(=O)[C@H](CO)n3cc(CCCSC)nn3)CC2)nc(N2CCN(C(=O)CCCCCCCCCCNC(=O)[C@H](CCCCN)n3cc(C[C@@H](C)CC)nn3)CC2)n1 do in these assays?
aSyn 5UTR act: inactive

How did COc1ccc(C(=O)Nc2ccccc2C(=O)Nc2ccccc2C(=O)O)cc1 do in these assays?
aSyn 5UTR act: -98.2

What do the screens show for `CCCOc1ccc(-c2nc(=S)[nH][nH]2)cc1`?
aSyn 5UTR act: -77

How did O=C(Nc1ccc2nc3n(c(=O)c2c1)CCCCC3)c1c(F)ccc([N+](=O)[O-])c1F do in these assays?
aSyn 5UTR act: inactive

Results for O=C(Nc1ccccc1Br)c1ccc2nccnc2c1 ?
aSyn 5UTR act: -113

How did CN1CCN(CC(=O)N(C)c2nc(-c3ccccc3)cs2)CC1 do in these assays?
aSyn 5UTR act: -150.1

What do the screens show for `OCCNC(=S)Nc1ccc2c(c1)OCCO2`?
aSyn 5UTR act: -91

Results for Oc1oc(-c2ccc(Br)cc2)nc1/C=N/c1ccccn1 ?
aSyn 5UTR act: -81.4

What do the screens show for `O=C(/C=C/c1ccccc1)c1ccc2c(c1)OCO2`?
aSyn 5UTR act: -206

How did O=C(NCCc1ccc(F)cc1)NC12CC3CC(CC(C3)C1)C2 do in these assays?
aSyn 5UTR act: -117

What do the screens show for `CC(C)(C)c1ccc(OCc2ccc(C(=O)N3CCOCC3)o2)cc1`?
aSyn 5UTR act: -119.3

What do the screens show for `COc1ccc(OCCn2cnc3ccccc32)cc1`?
aSyn 5UTR act: -70

How did Cc1csc(NC(=O)c2ccc(COc3ccccc3)o2)n1 do in these assays?
aSyn 5UTR act: -136

What do the screens show for `CSc1nsc(SCC(=O)Nc2nc3ccccc3s2)n1`?
aSyn 5UTR act: -71

What do the screens show for `CCN(CC)c1ccc(/C=N/NC(=S)NC)c(O)c1`?
aSyn 5UTR act: -94
